Screens: PubChem BioAssay, National Center for Advancing Translational Sciences (NCATS)
Integrin act MD – integrin-mediated muscular dystrophy alleviation activation; alpha7betagal myoblasts, beta-gal FDG fluorescence, 48 h; Potency, µM (highest dose often 38.3 µM), for the others: at the highest dose activation, actives largely listed as activators; 350,000 tested, 0.064% active; AID 624291;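 note: 100% = response of the positive control SU9516; nearly all actives have a fitted effect of over 60% in size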
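alpha7betagal+/- myoblasts (passage 13, 250/well) treated 48 h at 37C with compounds at 1:260 dilution of DMSO stock. Lysed, then beta-galactosidase activity read as FDG fluorescence (ex 480/em 540) after 30 min, with pre-read for autofluorescence.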
Eya2 inh – inhibitors of human Eya2 phosphatase activity. recombinant Eya2, OMFP fluorescence dephosphorylation (OMFP is methylfluorescein phosphate). O00167. 330,000 tested, 0.006% active. Potency, µM (highest dose often 76.9 µM), without a hit: top-dose activity, negative = inhibition, hits mostly inhibitors; note: % is set by controls: 0 for no effect and ±100 for the full control effect
Target sequence (O00167 whole entry, looked up): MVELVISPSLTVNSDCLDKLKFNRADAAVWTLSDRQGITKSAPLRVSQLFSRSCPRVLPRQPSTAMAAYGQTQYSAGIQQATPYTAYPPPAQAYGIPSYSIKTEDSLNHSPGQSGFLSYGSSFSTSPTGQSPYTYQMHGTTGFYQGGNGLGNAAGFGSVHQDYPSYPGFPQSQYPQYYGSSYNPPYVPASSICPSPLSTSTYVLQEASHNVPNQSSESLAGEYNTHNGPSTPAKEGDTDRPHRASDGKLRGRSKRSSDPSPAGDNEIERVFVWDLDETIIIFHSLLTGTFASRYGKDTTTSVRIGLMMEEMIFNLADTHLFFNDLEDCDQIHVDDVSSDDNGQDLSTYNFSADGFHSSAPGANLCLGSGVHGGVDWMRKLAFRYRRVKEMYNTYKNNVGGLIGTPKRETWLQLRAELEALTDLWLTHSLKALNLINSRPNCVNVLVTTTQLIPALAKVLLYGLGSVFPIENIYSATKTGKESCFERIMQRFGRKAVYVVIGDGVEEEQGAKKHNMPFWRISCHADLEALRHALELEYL
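Eya2 (0.2 uM) preincubated 10 min at ambient with compound, then OMFP substrate added at 50 uM; 10 min reaction in 50 mM HEPES pH 7.5, 50 mM NaCl, 5 uM MgCl2, 0.05% BSA, 1 mM DTT. Fluorescence read at Ex 485/Em 525 nm.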
ClpP mod – qHTS Assay for Activators of ClpP. Potency, µM (highest dose often 57.5 µM), without a hit: at the top dose activity change, negative = active. purified B. subtilis ClpP, FRET peptide cleavage, 20 min. ATP-dependent Clp protease proteolytic subunit (Bacillus subtilis (strain 168)), P80244. 340,000 tested, 1.9% active; active = well fitted falling curve with a large enough effect; inconclusive = small, poorly fitted or top-dose-only effect; inactive = no such curve, though single readings can be large or run the other way; note: the source files actives as falling curves though it sought activators and does not explain the sign; nearly all actives have a fitted effect of over 65% in size
Target sequence (P80244 whole entry, looked up): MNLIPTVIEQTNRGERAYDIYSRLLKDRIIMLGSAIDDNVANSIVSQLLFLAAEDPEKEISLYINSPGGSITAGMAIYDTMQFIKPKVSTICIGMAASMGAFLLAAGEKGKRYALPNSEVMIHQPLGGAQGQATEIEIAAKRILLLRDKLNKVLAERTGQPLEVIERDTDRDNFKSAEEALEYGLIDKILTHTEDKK
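Buffer: 100 mM Tris/HCl pH8, 100 mM KCl, 0.05% low protease BSA, 2.5% glycerol, 0.01% Tween-20. ClpP 10 microg/mL final; 20 min RT; delta FRET normalized to ADEP and DMSO controls.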
USP2a block – USP2a (human) protease inhibition. 330,000 tested, 0.01% active. Potency, µM (highest dose often 38.3 µM), for inactives: at the top dose activity change, negative = inhibition, most hits filed as inhibitors. O75604. USP2 core, Ub-CHOP2 coupled fluorogenic reporter, 485/531;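 note: plate controls were DMSO wells for no effect and full inhibition by NEM control for full effect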
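USP2 core (10nM final) preincubated 30min RT with compound in 20mM Tris-HCl pH 8.0, 2mM CaCl2, 2mM beta-mercaptoethanol, 0.05% CHAPS; 25nM Ub-CHOP2 plus 25nM reporter substrate added, fluorescence (Ex485/Em531) read after 60min.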
MmCpn inh – inhibitors of Methanococcus maripaludis chaperonin TRiC (MmCpn); 330,000 tested, 0.031% active; Potency, µM (series often up to 76.9 µM), inactives show top-dose activity, negative = inhibition, most hits filed as inhibitors; AID 504842; purified Mm-Cpn ATPase, ADP Transcreener TR-FRET; note: % is set by controls: 0 for no effect and ±100 for the full control effect; nearly all actives have a fitted effect of over 80% in size
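Purified archaeal chaperonin (25 nM final) was preincubated with compound for 10 min at 37°C, then ATP (10 uM final) was added for 30 min at 37°C in Tris pH 7.4/KCl/MgCl2/DTT buffer. ADP was quantified by HTRF Transcreener TR-FRET.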
p53 reactivation – re-activators of mutant p53 | 320,000 tested, 0.063% active | Potency, µM (doses to about 92.2 µM), for the others: at the top dose activity change, positive = activation, actives largely listed as activators | AID 504706 | H1299 p53-A138V BP100-luciferase reporter, luminescence, 24 h; note: % of control where 0% means no effect; nearly all actives have a fitted effect of over 45% in size
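p53-null H1299 cells stably carrying temperature-sensitive p53-A138V and a BP100-luciferase reporter were pinned with compounds (4-point, 1:5 series) and held 24 hrs at 37 deg C. Luminescence was read 10 min after detection reagent.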
Starred values were filed as active, the others as inactive; ? = inconclusive; . = no result shown; [ ] = remark or other dose. Many of the other results were omitted from the sample, so hits are more common in it than they were. Unless noted, calls come from the whole dose curve; as a rule, active = well fitted curve in the direction sought with a large enough effect; inconclusive = small, poorly fitted or top-dose-only effect, or another doubt; inactive = no such curve, though single readings can be large; an effect the other way counts as inactive or inconclusive. Potency is the fitted concentration of half-maximal effect.

SMILES	Integrin act MD	Eya2 inh	ClpP mod	USP2a block	MmCpn inh	p53 reactivation
Cc1ccc(S(=O)(=O)Oc2ccc(/C=C3/N=C(c4ccccc4)OC3=O)cc2)cc1	?	-4.7%	-14.4%	0.8%	0.5%	-1.1%
COC(=O)c1ccc(COc2ccc3c4c(c(=O)oc3c2)CCC4)o1	4.2%	4.2%	3.16µM*	-0.9%	-1.2%	15.2%
CCOC(=O)Cc1c(C)nc2c(-c3ccccc3)c(-c3ccccc3)[nH]n2c1=O	-8.3%[7.66 µM]	9.1%	22.4µM*	3.7%	1.4%	4.3%
CC1=CC(C)(C)Nc2ccc(OC(=O)CN3C(=O)c4ccccc4C3=O)cc21	-55.5%	4.5%	25.1µM*	1.9%	0.7%	-19.4%
Cc1cccnc1NC(=O)Nc1cccc2ccccc12	11.5%	8.2%	25.1µM*	1.6%	-3.1%	6.1%
Cc1ccc(CC(=O)N2CCN(c3ccccn3)CC2)cc1	-19.2%	-4.3%	22.4µM*	0.5%	-0.7%	4.6%
Nc1nc2ccccc2n1CCOc1ccc(Br)cc1	?	-6.3%	-0.2%	-0.4%	-0.7%	.
O=C(Nc1ccc(Br)cc1Cl)c1cnn2c1NC(=C1CC1)C=C2C(F)F	.	.	-0.4%	.	.	.
CSc1nc2nc3c(cn2n1)C(=O)CC(c1ccccc1)C3 (centres undefined)	-19.7%	-0.1%	0.6%	-1.2%	-0.2%	-4.1%
COc1ccc(-c2cc3ccccc3n2CC(O)Cn2nc(C)cc2C)cc1 (centres undefined)	6.0%	-5.4%	22.4µM*	-1.3%	?	3.0%
CCN(CC)CCCNC(=O)c1cn(C)c(=O)c2c1c1ccccc1n2C	-24.9%	3.9%	3.8%	-6.0%	4.4%	-4.3%
CCOC(=O)CCC(NC(=O)CCCCC(=O)NC(CCC(=O)OCC)C(=O)OCC)C(=O)OCC (centres undefined)	-17.1%	-0.2%	0.0%	4.7%	0.1%	10.4%
CCC1(C)CC(=O)N(c2ccc(F)c(Cl)c2)C(=O)C1	0.0%	-2.2%	1.2%	4.9%	0.6%	-4.2%
CCCCCC(=O)Nc1ccc2oc(-c3cccnc3)nc2c1	-16.3%	-0.2%	15.8µM*	2.0%	0.5%	5.6%
C=CCOc1ccc(C2OC34CCCCC3C(C#N)(C#N)C2(C#N)C(=N)O4)cc1 (centres undefined)	-14.1%	-6.7%	22.4µM*	7.4%	0.0%	1.5%
Cn1c(=O)c2c(-c3ccccc3Cl)n(Cc3ccc(Cl)cc3)cc2n(C)c1=O	.	.	25.1µM*	.	.	.
Cc1ccc(C=Nc2ccccc2C(=O)Nc2ccccc2)cc1	12.4%	-2.1%	28.2µM*	2.5%	-2.4%	0.8%
Nc1ccc(C(Cc2ccnc3ccccc23)Cc2ccnc3ccccc23)cc1	.	.	0.5%	.	.	.
COc1cc2c(cc1NC(=S)Nc1ccccc1C)oc1ccccc12	-8.0%	-8.2%	-1.1%	-2.7%	?	15.7%
O=C(Nc1ccc(Cl)cc1)c1ccc(OCC2CCCO2)cc1 (centres undefined)	?	8.3%	14.1µM*	-3.4%	-2.7%	25.4%
COc1ccc(Cl)cc1Nc1ncnc2sc(C)c(S(=O)(=O)N3CCC(C)CC3)c12	7.2%	15.9%	31.6µM*	0.3%	-11.9%	-0.7%
COc1ccc(/C=C2\N=C(c3ccc(C)cc3)OC2=O)cc1	0.0%	-23.6%	25.1µM*	1.2%	0.6%	.
Cc1cc(-n2c(C)cc(C(=O)CSc3nc(N)cc(=O)[nH]3)c2C)no1	-19.0%	19.7%	-2.1%	-0.8%	-1.6%	-1.0%
CC(=O)Nc1ccc(/C=C/c2ccncc2)cc1	.	.	3.7%	.	.	.
Cc1ccc(-c2cn3c(n2)sc2cc(C(=O)N4CCCCC4)ccc23)cc1	.	.	25.1µM*	.	.	.
SMILES	Integrin act MD	Eya2 inh	ClpP mod	USP2a block	MmCpn inh	p53 reactivation
Cc1ccc(NC(=O)c2cc3c([nH]c2=O)CC(C)(C)CC3=O)cc1	.	.	-5.5%	.	.	.
CS(=O)(=O)c1ccc(NC(=O)COc2ccccc2C(=O)Nc2ccccc2)cc1	.	.	0.8%	.	.	.
Cc1ccc(-n2c(SCC(=O)NCc3ccc(F)cc3)nc3c([nH]c4ccccc43)c2=O)cc1	.	.	31.6µM*	.	.	.
Cc1ccc(C2C=C(c3ccccc3)Nc3nc(NS(=O)(=O)c4ccc(C)cc4)nn32)cc1 (centres undefined)	.	.	-6.2%	.	.	.
O=S1(=O)CCOC[C@H](c2ccccc2)N1Cc1ccc(F)cc1	.	.	1.2%	.	.	.
COc1cc2[nH]c(=O)n(Cc3ccc(C(=O)NCCCN4CCC(C)CC4)cc3)c(=O)c2cc1OC	-4.9%	-13.8%	?	3.9%	-0.3%	-3.1%
COC(=O)c1ccccc1NC(=O)c1ccc2c(c1)C(=O)N(Cc1ccco1)C2=O	-2.7%	.	28.2µM*	.	.	.
O=C(CN1CCOCC1)NNc1c2ccccc2nc2ccccc12	17.5%	-4.5%	.	-1.6%	-14.4%	0.1%
CCOC(=O)C1CCN(C(=O)CC(NS(=O)(=O)c2ccc(OC)cc2)C(C)C)CC1 (centres undefined)	-1.2%	-5.5%	31.6µM*	-9.4%	0.9%	5.7%
Cc1ccc(S(=O)(=O)N2CCN(c3nc(-c4cncnc4)nc4ccccc34)CC2)cc1	.	.	1.0%	.	.	.
CC(=O)c1cccc(NC(=O)COC(=O)c2ccccc2OCc2cccc(Br)c2)c1	.	.	-1.2%	.	.	.
CCOc1ccc2nc(SCC(=O)N3CCCCCC3)c(C#N)cc2c1	-10.6%	24.9%	-8.8%	1.2%	-1.4%	13.7%
CCOc1cc(S(=O)(=O)NCCc2ccccc2C)c(OCC)cc1-n1cnnn1	19.7%	-0.9%	31.6µM*	-4.1%	-0.7%	-6.9%
CCOc1cc(S(=O)(=O)N(CC)CC)c(OCC)cc1-n1cnnn1	1.6%	22.5%	15.8µM*	0.9%	0.4%	-4.0%
C=C[C@@]1(C)C[C@H](OC(=O)CSC(C)(C)CNC(=O)[C@@H](N)C(C)C)[C@@]2(C)C(C)CC[C@@]3(CCC(=O)[C@@H]32)[C@H](C)[C@H]1O (some centres undefined)	.	.	-20.3%	.	.	.
O=C(CSc1nc(-c2cccs2)nc2cc(=O)[nH]n12)Nc1cccc(C(F)(F)F)c1	.	.	0.3%	.	.	.
O=C(CN1CCCC1)Nc1c2c(nc3ccccc13)N(Cc1ccccc1)CC2	-23.4%	10.5%	14.1µM*	-8.5%	-2.9%	-5.3%
Cc1ccccc1C=Nc1ccccc1C(N)=O	6.5%	5.5%	28.2µM*	0.0%	3.5%	-2.0%
O=C(NCc1cccc(F)c1)C1CCN(c2nc3ccccc3nc2C(F)(F)F)CC1	.	.	2.0%	.	.	.
O=c1[nH]cc(CCc2ccccc2)c2ncncc12	.	.	4.1%	.	.	.
Cn1/c(=N\NC(=O)C2CCCCC2)sc2ccccc21	0.0%	-12.6%	14.1µM*	-0.5%	-2.5%	0.8%
